Test results as given in PubChem BioAssay (NCI).
About 83,000 compounds went through this panel and 20% of them were active in at least one assay; those are over-represented in the sample as a whole.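 Plates (96-well) were seeded with cells, treated with compound at one concentration, and incubated for 48 hours before percent growth was determined.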 A number with no mark means an inactive call. Activity calls are given as the source filed them. Rule for the calls: active = growth percent below 10; inactive = the rest.

The compounds below were run on HL-60(TB) leukemia (assay: NCI-60 one-dose screen, 48 h (100 = growth as untreated, 0 = no growth, -100 = all killed)). Conditions: 10 µM unless noted.
For `O=C(O)CCCc1ccccc1`, the growth was 109%. Work on `O=C(O)C#Cc1ccc(Cl)cc1` yielded a growth of 94.1%. `Clc1ccc(/C=N\N=C\c2ccc(Cl)c(Cl)c2)cc1Cl` showed a growth of 135%. In the case of `NNC(=O)c1nc2ccccc2[nH]1`, the growth is reported as 101%. In the case of `O=C(O)CCC/C=C\C[C@H]1C=CC(=O)/C1=C/C[C@@H](O)CCc1cccc(C(F)(F)F)c1`, the growth is reported as -11.7% (active). `CC1CN(C(C)C)C(=S)N(c2ccccc2)C1=O` (stereo not given) was tested, and the growth was 113%. In the case of `O=C(/C=C/c1ccccc1)c1ccc2ccccc2c1`, the growth is reported as 56.1%. `CCN(CC)c1ccc(/C=N/NC(=O)c2ccc(S(C)(=O)=O)cc2)c(O)c1` was tested, and the growth was -18.5% (active). In the case of `O=C(CN1C(=O)NC2NC(=O)NC21)N/N=C/c1ccc(Cl)cc1Cl` (stereo not given), the growth is reported as 99.4%. In the case of `Cc1c2cnccc2c(C)c2c1c1cc(C3OCCCO3)ccc1n2C`, the growth is reported as -4.04% (active). With `Cc1c2ccncc2c(C)c2c1c1ccccc1n2CCCCCC(=O)O` the growth was 104%. Work on `N#C/C(=C\c1c(-c2ccccc2)[nH]c2ccccc12)C(N)=O` yielded a growth of 39.6%. For `CCOc1ccc(I)cc1`, the growth was 128%. In the case of `OCCOc1ccc(-c2cc(-c3ccccn3)nc(-c3ccccn3)c2)cc1`, the growth is reported as -36.1% (active). `COc1ccc(-c2cc(=O)c3c(OC)c4ccoc4cc3o2)cc1` gave a growth of 117%. Compound `CCCCNc1cc(C(=O)O)cc(S(N)(=O)=O)c1Oc1ccccc1` has a growth of 107%. `CN1C(=O)N(C)C2C1NN=c1s/c(=C\C=C\c3ccccc3)c(=O)n12` (stereo not given) showed a growth of 17.1%. `CC(C)(C)n1cc(-c2ccnc(NCCNS(=O)(=O)c3ccc(C(F)(F)F)cc3)c2)c(-c2ccccc2)n1` gave a growth of 83.9%. `S=c1c2ncccc2c(-c2ccccn2)nn1Cc1ccccn1` gave a growth of 71.6%. Work on `C/C(=N\O)C(=O)NCCCCCC(=O)Nc1ccccc1` yielded a growth of 93.2%. In the case of `CCCCCCCCCCCCCCCCCC1=NC(C)(C)CN1C(C)(C)CO`, the growth is reported as -66.9% (active). With `CCCCN(CCCC)CCC(=O)c1ccc(OC)c2ccccc12` the growth was 81.1%. For `CC[N+](CC)=c1sc2c(s1)C(c1ccc(Cl)cc1)Oc1ccc(Cl)cc1-2` (stereo not given), the growth was -34.3% (active). In the case of `CCCn1nc(C(=O)N(C)Cc2ccccc2)c2c1CCC(N1CCc3ccccc31)C2` (stereo not given), the growth is reported as 98%. Work on `O=C(Cc1ccc(F)cc1)c1ccccc1` yielded a growth of 108%.
